The target in the first assay is FBXO27. Briefly: pooled miR-30 sensor sort-seq; sequence = guide strand. The following applies: shRNA.
TTACAGGTCCTTGAGGATCAGG yielded a sensor-assay potency score (higher = more potent) of -1.43. On the same count and under the same terms, as for AATTTATCTAGAACAGTCTGGT, the figure is 0.248; as for TTATCTAGAACAGTCTGGTTGG, 0.434.

For the sequence TTGATGTTGGAGAACACGTGGG, the sensor-assay potency score (higher = more potent) was -0.501. TTTATCTAGAACAGTCTGGTTG returned a sensor-assay potency score (higher = more potent) of 0.00929. On to TTTAACGTAGACTTTCAGCTGC, for which the sensor-assay potency score (higher = more potent) is 0.647. TTTTTTTTTAACGTAGACTTTC: the sensor-assay potency score (higher = more potent) was -0.903. The same measure, in the same setting: the same measure for TTTTTTAACGTAGACTTTCAGC: -0.574; for TGTTGCACCATCCACTTTCGGA: -0.815. For the sequence TCTGGTAGTTTCTAGAACCTGA, the sensor-assay potency score (higher = more potent) came to 0.603. For the sequence TTTTCCTCCACCACCCAGCCGT, the sensor-assay potency score (higher = more potent) was -0.662. For the sequence TGATATATTATTCTTACTGTTT, the sensor-assay potency score (higher = more potent) was -0.893.

Another assay has as its target FBXO43. The description is as above. The following applies: shRNA.
For TAATTCTGTTAAGATGTCCAGT, the sensor-assay potency score (higher = more potent) was -0.342. The sequence TTCATGTCCACTATTTTCCTGT displayed a sensor-assay potency score (higher = more potent) of 0.372. Turning to TTGAACAACAATTTCACGCCAA, the sensor-assay potency score (higher = more potent) was found to be 0.6. The same measure, in the same setting: as for TTATCTATATTATCAAAGCTAC, the figure is -0.969. The sequence TTCTTGAAAAGAACCCTCCTGG came in with a sensor-assay potency score (higher = more potent) of 0.0426.

On to TTTATCTTGAACAACAATTTCA, for which the sensor-assay potency score (higher = more potent) was -0.614.

Values taken from the OligoGym collection.
Further: reference of the scale not given here.
